Our source for the growth values is PubChem BioAssay (NCI).

This is part of a sample that, as a whole, favours compounds with a hit. Of some 83,000 tested, about 20% had one in any assay.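 The endpoint reported here, percent growth, reads 100 for growth as untreated, 0 for no net growth and -100 for all cells dead.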 A number with no mark means an inactive call. Active and inactive are the calls of the source. The calls were made as follows: active = growth percent below 10; inactive = the rest.

Common to all, as to test: NCI-60 one-dose screen, 48 h (100 = growth as untreated, 0 = no growth, -100 = all killed)
What all share (settings): 10 µM unless noted

The subject of test [1] is SK-MEL-2 melanoma.
In test [2] the test system is EKVX NSCLC.
For test [3], the system named is SN12C renal.
Test [4] deals with UO-31 renal.
The test system of test [5] is TK-10 renal.
The test system of test [6] is ACHN renal.
Test [7] deals with A498 renal.
Test [8] concerns CCRF-CEM leukemia.
For test [9], the system named is MOLT-4 leukemia.
The subject of test [10] is SR leukemia.

On to `CCc1n(Cc2ccc3ccccc3c2)c2ccccc2[n+]1Cc1ccc2ccccc2c1`, for which the growth in test [1] was 71.6%; in test [2] it was 76.7%; in test [3], 65.2%; in test [4] it was 87.2%; in [5] it was 75.5%; in test [6] it was 96.5%. Besides, the growth in [7] was 87.6%; in [8], 63.5%; in test [9] it was 73.4%; in [10], 28.4%.

For `NS(=O)(=O)c1ccc(-n2ncc(NC(=O)Nc3ccc(S(=O)(=O)Nc4nccs4)cc3)c2-c2ccccc2)cc1`, the growth in [1] was 93.2%; in test [2], 100%; in test [3], 98.8%; in test [4], 97.5%; in [5] it was 95.9%; in test [6], 96.5%. Besides, the growth is 112% in test [7], 97.7% in [8], 100% in test [9] and 103% in test [10].

Consider `CCOC(=O)NCCc1nc2c([nH]1)c(=O)n(C)c(=O)n2C`, for which the growth in [1] is 101%; in test [2], 99.7%; in test [3] it was 101%; in test [4], 83.3%; in test [5], 100%; in test [6], 110%. Further, the growth is 105% in test [7], 101% in test [8], 115% in test [9] and 119% in [10].

As to `Nc1cccc(C(=O)Nc2ccc3c(O)c(N=Nc4ccc(N=Nc5ccc(S(=O)(=O)O)cc5)cc4)c(S(=O)(=O)O)cc3c2)c1`, the growth in [1] was 108%; in test [2] it was 103%; in test [3] it was 106%; in test [4], 90.2%; in test [5], 101%; in test [6], 105%. Also, the growth in test [7] was 105%; in test [8], 96.6%; in test [9], 84.6%; in test [10], 77.4%.

`Fc1ccc(N/N=C/c2ccc(-n3cccn3)cc2)cc1`: the growth is 103% in test [1]; 81.3% in test [2]; 108% in test [3]; 80.4% in [4]; 111% in [5]; 91.7% in test [6]. Moreover, the growth in [7] was 119%; in [8], 89.5%; in test [9], 89%; in [10], 64.1%.

On to `CC(C)C1=C[C@@]23CC[C@H]4[C@](C)(COCCC#N)CCC[C@]4(C)[C@H]2C[C@@H]1[C@@H]1[C@H]3[C@@H](OCCC#N)CC[C@@H]1OCCC#N`, for which the growth in test [1] is 24.5%; in [2], 17.6%; in test [3] it was 32.9%; in test [4], 24.8%; in [5], 37.7%; in test [6], 25%. The growth in [7] was 67.7%; in test [8] it was 34.3%; in test [9], 5.36% (active); in test [10] it was 15%.

As for `O=Cc1[nH]c(Sc2ccccc2)c2ccccc12`, the growth was 81.6% in [1]; 76.1% in test [2]; 77.7% in [3]; 48.6% in test [4]; 80.3% in [5]; 96.6% in [6]. Further, the growth in [7] was 95.3%; in [8], 12.1%; in test [9] it was 17%; in test [10] it was 59.3%.

Consider `Cn1c2c(c3ccc(-c4ccn[nH]4)cc3c1=O)C(=O)c1ccccc1-2`, for which the growth in [1] is 118%; in test [2] it was 20.2%; in test [3], 7.3% (active); in test [4] it was 19.2%; in test [5], 71.6%; in test [6] it was -8.82% (active). Further, the growth is 60% in [7], 2.31% (active) in test [8], -1.45% (active) in [9] and 1.32% (active) in test [10].

On to `CN(C)C1=NCCN1`, for which the growth in [1] was 81.5%; in [2], 103%; in [3], 104%; in test [4], 96.2%; in [5] it was 93.6%; in test [6] it was 111%. Besides, the growth is 107% in [7], 90.2% in test [8], 92.6% in [9] and 108% in [10].

As to `CCN1CCC[C@H]1c1cc(O)c2c(c1OC)C[C@H]1C[C@H]3[C@H](N)C(=O)C(C(N)=O)=C(O)[C@@]3(O)C(=O)C1=C2O`, the growth is -43.9% (active) in test [1]; -8.34% (active) in test [2]; -3.68% (active) in [3]; -5.6% (active) in [4]; -8.12% (active) in [5]; -2.88% (active) in [6]. Also, the growth in test [7] is -14.7% (active); in test [8], 1.43% (active); in [9], -16.8% (active); in test [10], -18.8% (active).

Turning to `C=C(C)[C@@H]1CC[C@]2(C(=O)N3CCN(C)CC3)CC[C@]3(C)[C@H](CC[C@@H]4[C@@]5(C)C/C(=C/c6ccco6)C(=O)C(C)(C)[C@@H]5CC[C@]43C)[C@@H]12`, the growth in [1] is 83.7%; in test [2], 68.2%; in test [3], 64.9%; in test [4] it was 60.5%; in test [5], 98.8%; in [6], 74.7%. Further, the growth in [7] was 97.5%; in test [8] it was 50.1%; in test [9], 28.6%; in test [10], -21.9% (active).

As for `CC(=O)Nc1c(C(=O)Nc2ccccc2)sc2nc3c(cc12)C(OC(C)=O)CCC3` (stereo not given), the growth is 89.8% in [1]; 99.6% in test [2]; 89.6% in test [3]; 72.9% in test [4]; 75.9% in [5]; 59.5% in test [6]. Further, the growth in [7] was -1.22% (active); in [8], 94.6%; in test [9] it was 100%; in [10], 80%.

As to `COC(=O)c1nc(-c2ccccc2)oc1S(=O)(=O)n1nc(-c2ccccc2)cc1N`, the growth in test [1] is 85.9%; in test [2] it was 95.9%; in test [3], 73.3%; in [4] it was 65.6%; in test [5], 114%; in [6], 19.2%. Moreover, the growth in [7] is 108%; in test [8], 27.2%; in test [9], 17.6%; in [10], 1.74% (active).

Regarding `COC(=O)/C=C1\SC(=Nc2ccc(C(F)(F)F)cc2)N(CCc2c[nH]c3ccccc23)C1=O`, the growth in test [1] is -54.1% (active); in test [2], -6.54% (active); in test [3], -65.1% (active); in test [4] it was -100% (active); in test [5] it was -33.7% (active); in test [6], -100% (active). In addition, the growth in [7] was -48.5% (active); in test [8], 3.88% (active); in test [9], -11.4% (active); in [10] it was -13.7% (active).

Regarding `CCOC(=O)CC[C@H](NC(=O)c1ccc(NC)c2ccccc12)C(=O)OCC`, the growth is 106% in test [1]; 89.4% in test [2]; 90.3% in [3]; 93.8% in test [4]; 90.6% in test [5]; 98.8% in test [6]. The growth in test [7] was 91%; in test [8], 91.2%; in test [9] it was 98.6%; in test [10] it was 101%.

On to `C#C[C@@]1(O)[C@@H](CO)O[C@@H](n2cc(-c3ccco3)c3c(N)ncnc32)[C@@H]1O`, for which the growth in [1] is 84.3%; in [2], 67.3%; in test [3], 71.8%; in [4] it was 36.5%; in [5], 69.1%; in [6], 90.2%. For the same molecule, the growth was 54.6% in [7], 86.9% in [8], 32.8% in test [9] and 94.4% in test [10].

Regarding `O=C(CCc1nnco1)c1nc2ccc([N+](=O)[O-])cc2[nH]1`, the growth was 94.7% in test [1]; 94% in test [2]; 107% in [3]; 74.9% in test [4]; 146% in test [5]; 101% in [6]. The growth in test [7] was 126%; in test [8] it was 109%; in [9], 97.9%; in test [10], 91.5%.

As for `Cc1ccc(C2CC(c3ccc(Nc4nc(NCCO)nc(NCCO)n4)cc3)=NN2c2ccc(Cl)cc2)cc1` (stereo not given), the growth in test [1] is 70.6%; in test [2], 65.7%; in [3], 82.4%; in [4], 62.3%; in test [5] it was 82.6%; in [6] it was 52.2%. Also, the growth in test [7] was 86.1%; in test [8], 31.8%; in test [9], 32.3%; in test [10] it was 26.2%.

For `COc1cc(-c2nn(-c3ccc(Br)cc3)cc2CO)ccc1O`, the growth is 100% in test [1]; 92.5% in test [2]; 97.1% in test [3]; 59.9% in [4]; 110% in test [5]; 100% in test [6]. For the same molecule, the growth in test [7] is 77.2%; in test [8], 54.9%; in test [9] it was 57.1%; in test [10], 65.4%.

Regarding `C=C1C(=O)O[C@H]2[C@H]1CC/C(COC(=O)c1cccnc1)=C\CC[C@@]1(C)O[C@@H]21`, the growth was 88.3% in test [1]; 71.8% in test [2]; 51.8% in [3]; 69.9% in [4]; 63.1% in test [5]; 45.2% in [6]. The growth in test [7] is 102%; in test [8], 3.51% (active); in test [9], 71.5%; in test [10], 21%.

Turning to `COc1ccc(C(=O)c2cc(OC)c(OC)c(OC)c2)cc1OC(=O)C(Cl)(Cl)Cl`, the growth was 29.8% in test [1]; 61.3% in test [2]; 30.9% in test [3]; 39.1% in test [4]; 65.6% in test [5]; 31.8% in test [6]. The growth in test [7] is 46.5%; in test [8], 8.37% (active); in test [9] it was 11.8%; in test [10], 6.59% (active).

On to `O=c1[nH]c2ccccc2cc1-c1nc2ccc(Cl)cc2[nH]1`, for which the growth is 18.7% in test [1]; 22.6% in test [2]; 48.4% in test [3]; 45.7% in test [4]; 37.5% in [5]; 27% in test [6]. The growth in [7] is 48.3%; in [8], 13.7%; in [9] it was -19.7% (active); in [10] it was 8.43% (active).

In the case of `COc1cc([C@H](C)c2ccc3ccccc3c2)cc(OC)c1OC`, the growth in [1] was 28.3%; in test [2] it was 30.9%; in test [3] it was 48.3%; in test [4] it was 42.1%; in [5] it was 61.4%; in test [6] it was 35.1%. The growth was 12.7% in test [7], 16% in [8], 13.5% in [9] and 23.5% in test [10].

In the case of `Cc1nc2sc(C(=O)Nc3ccccc3)c(N)c2cc1C(C)O` (stereo not given), the growth in test [1] was 39.3%; in test [2], 76.1%; in [3], 43.2%; in test [4] it was 61.6%; in [5], 65.9%; in [6] it was 54.2%. The growth in [7] was 36.3%; in [8], 16.6%; in [9], 25.7%; in test [10], 11.7%.

On to `COC1=CC=CC2(OC)C3(O)CCCc4cccc(c43)N3C(=O)COC132` (stereo not given), for which the growth is 93.9% in test [1]; 98.6% in test [2]; 101% in test [3]; 82.1% in [4]; 96.7% in [5]; 105% in test [6]. Besides, the growth in [7] was 98.4%; in [8] it was 94.8%; in [9] it was 97.8%; in test [10], 109%.

For `O=C1NC(c2ccc(F)cc2)N=C2C(c3ccccc3)=NOC12` (stereo not given), the growth in test [1] is 108%; in test [2], 99.8%; in test [3] it was 104%; in test [4], 97.4%; in [5], 106%; in test [6] it was 107%. Besides, the growth in test [7] was 104%; in [8], 102%; in [9], 116%; in test [10], 112%.
